# About 83,000 compounds went through this panel and 20% of them were active in at least one assay; those are over-represented in the sample as a whole.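 Plates (96-well) were seeded with cells, treated with compound at one concentration, and incubated for 48 hours before percent growth was determined.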 Unmarked numbers belong to inactive results. Activity calls are given as the source filed them. Rule for the calls: active = growth percent below 10; inactive = the rest.
# Test system: MDA-MB-468 breast
# Assay: NCI-60 one-dose screen, 48 h (100 = growth as untreated, 0 = no growth, -100 = all killed)
# Details: 10 µM unless noted
row,SMILES,growth
1,O=S(=O)(NCCCNc1cc(-c2cn(-c3ccccc3)nc2-c2cccc(O)c2)ccn1)c1cccc2ccccc12,-18.4% (active)
2,COc1ccc(-c2cc(-c3ccc(OC)cc3)nc(NCCCNc3ccnc4cc(Cl)ccc34)n2)cc1,74.8%
3,CCCCCN1C(=O)CCC1=O,108%
4,O=c1ccccc(-c2ccc(Br)cc2)c1O,12.3%
5,COc1ccc(/C(=C\c2cc(OC)c(OC)c(OC)c2)C(=O)N2CCCNCC2)cc1,98.1%
6,Cc1cc(NCc2cc(Nc3ccnc4cc(Cl)ccc34)ccc2F)nc(Cl)n1,-3.4% (active)
7,O=C(N/N=C/c1ccccc1O)c1ccncc1,61%
8,COc1ccc(/C=C/C(=O)C(CC2CCC2)C(=O)/C=C/c2ccc(OC)c(OC)c2)cc1OC,-22.2% (active)
9,N#Cc1ccc(NC2c3ccccc3CC2O)cc1 (stereo not drawn),107%
10,Nc1cccc(Nc2cc(S(=O)(=O)O)c(N)c3c2C(=O)c2ccccc2C3=O)c1,112%
11,CCCCCCCCCCNC(=O)CCl,67.8%
12,CCN(CC)c1ccc(/C=C/C(=O)c2cccc(NS(C)(=O)=O)c2)cc1,35.4%
13,O=C(O)COc1ccc(-c2cssc2=S)cc1,99.5%
